Source: PubChem BioAssay (NCI)
The panel holds about 83,000 compounds, 20% with a hit somewhere; the sample as a whole holds those more often.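 Growth was measured after 48 h exposure to one concentration of compound in 96-well plates. Values under 10 count as active.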 The source made the active and inactive calls.

How the values were obtained:
Experiment in all cases: NCI-60 one-dose screen, 48 h (100 = growth as untreated, 0 = no growth, -100 = all killed)
Settings in all cases: 10 µM unless noted
SK-MEL-2 melanoma = system: SK-MEL-2 melanoma
EKVX NSCLC = system: EKVX NSCLC
SN12C renal = system: SN12C renal
UO-31 renal = system: UO-31 renal
TK-10 renal = system: TK-10 renal
ACHN renal = system: ACHN renal
CAKI-1 renal = system: CAKI-1 renal
A498 renal = system: A498 renal
CCRF-CEM leukemia = system: CCRF-CEM leukemia
MOLT-4 leukemia = system: MOLT-4 leukemia

Measured: growth

COC(=O)[C@]12CCC(C)(C)C[C@H]1[C@H]1C(=O)C[C@@H]3[C@@]4(C)c5c([nH]c6ccccc6c5=O)C(C)(C)[C@@H]4CC[C@@]3(C)[C@]1(C)CC2
inactive: SK-MEL-2 melanoma 75.5% | EKVX NSCLC 52.4% | SN12C renal 70% | UO-31 renal 67.2% | TK-10 renal 84.7% | ACHN renal 53% | CAKI-1 renal 50.7% | A498 renal 69% | CCRF-CEM leukemia 59.5% | MOLT-4 leukemia 43.5%

COc1cccc(-c2nc3sccn3c2-c2ccnc(NCCCNS(=O)(=O)c3cccc(Cl)c3)c2)c1
active: MOLT-4 leukemia 9.9%
inactive: SK-MEL-2 melanoma 39.8% | EKVX NSCLC 40.6% | SN12C renal 45.5% | UO-31 renal 20.4% | TK-10 renal 71.5% | ACHN renal 37.5% | CAKI-1 renal 25.9% | A498 renal 54.4% | CCRF-CEM leukemia 18.1%

CCCCN1CCCn2c1nc1c2c(=O)n(CCC)c(=O)n1CCC
inactive: SK-MEL-2 melanoma 90.1% | EKVX NSCLC 97.2% | SN12C renal 93.2% | UO-31 renal 76.8% | TK-10 renal 97.1% | ACHN renal 88.4% | CAKI-1 renal 89.1% | A498 renal 80.2% | CCRF-CEM leukemia 104% | MOLT-4 leukemia 103%

O=C(O)c1ccc(NC(=O)c2ccc(-c3cccc([N+](=O)[O-])c3)o2)cc1
inactive: SK-MEL-2 melanoma 102% | EKVX NSCLC 93.6% | SN12C renal 93.2% | UO-31 renal 77.8% | TK-10 renal 102% | ACHN renal 104% | CAKI-1 renal 88% | A498 renal 110% | CCRF-CEM leukemia 106% | MOLT-4 leukemia 109%

CC(C)n1c(/C=C/[C@@H](O)C[C@@H](O)CC(=O)O)c(-c2ccc(F)cc2)c2ccccc21
active: CAKI-1 renal -42.9% | A498 renal -21.3%
inactive: SK-MEL-2 melanoma 15% | EKVX NSCLC 52.7% | SN12C renal 36.4% | UO-31 renal 44.7% | TK-10 renal 88.7% | ACHN renal 10.3% | CCRF-CEM leukemia 59.8% | MOLT-4 leukemia 60.8%

C#CCOc1ccc2ncnc(Nc3cccc(CNC(=O)C=C)c3)c2c1
inactive: SK-MEL-2 melanoma 104% [8.25 µM] | EKVX NSCLC 98.6% [8.25 µM] | SN12C renal 95.5% [8.25 µM] | UO-31 renal 82.3% [8.25 µM] | TK-10 renal 91.5% [8.25 µM] | ACHN renal 95.8% [8.25 µM] | CAKI-1 renal 96.3% [8.25 µM] | A498 renal 58.8% [8.25 µM] | CCRF-CEM leukemia 111% [8.25 µM] | MOLT-4 leukemia 100% [8.25 µM]

C#CCOc1ccc2ncnc(N3CCC(NC(=O)CCl)CC3)c2c1
inactive: SK-MEL-2 melanoma 69.6% [8.25 µM] | EKVX NSCLC 72.7% [8.25 µM] | SN12C renal 63.6% [8.25 µM] | UO-31 renal 40.6% [8.25 µM] | TK-10 renal 69% [8.25 µM] | ACHN renal 57.6% [8.25 µM] | CAKI-1 renal 71.4% [8.25 µM] | A498 renal 29.9% [8.25 µM] | CCRF-CEM leukemia 39.8% [8.25 µM] | MOLT-4 leukemia 40.9% [8.25 µM]

O=C1Nc2ccc(Br)cc2C12Oc1ccccc1C1CC(c3ccc(F)cc3)=NN12 (stereo not given)
inactive: SK-MEL-2 melanoma 98.1% | EKVX NSCLC 85.5% | SN12C renal 93.3% | UO-31 renal 65.6% | TK-10 renal 121% | ACHN renal 91% | CAKI-1 renal 78.7% | A498 renal 102% | CCRF-CEM leukemia 91% | MOLT-4 leukemia 74.8%

Cn1cc(-c2nonc2-c2cn(C)c3ccc(F)cc23)c2cc(F)ccc21
inactive: SK-MEL-2 melanoma 30.5% | EKVX NSCLC 67.9% | SN12C renal 61.6% | UO-31 renal 68.6% | TK-10 renal 85.9% | ACHN renal 70.3% | CAKI-1 renal 42% | A498 renal 54.2% | CCRF-CEM leukemia 33.6% | MOLT-4 leukemia 29.1%

O=C(O)COc1ccc(Cl)cc1C1CCCCC1
inactive: SK-MEL-2 melanoma 103% | EKVX NSCLC 117% | SN12C renal 98.5% | UO-31 renal 87.6% | TK-10 renal 101% | ACHN renal 107% | CAKI-1 renal 99.4% | A498 renal 90.2% | CCRF-CEM leukemia 92.1% | MOLT-4 leukemia 87.9%

CC1SC(c2ccc(N(C)C)cc2)N(NC(=O)C(O)(c2ccccc2)c2ccccc2)C1=O (stereo not given)
inactive: SK-MEL-2 melanoma 104% | EKVX NSCLC 93.5% | SN12C renal 110% | UO-31 renal 47.7% | TK-10 renal 89.4% | ACHN renal 94% | CAKI-1 renal 91.2% | A498 renal 101% | CCRF-CEM leukemia 65.1% | MOLT-4 leukemia 72%

CC1=CC(=NN=c2cc(C)n([O-])c(C)c2)C=C(C)[N+]1=O
inactive: SK-MEL-2 melanoma 84.7% | EKVX NSCLC 110% | SN12C renal 92.1% | UO-31 renal 85.7% | TK-10 renal 85.8% | ACHN renal 110% | CAKI-1 renal 98.2% | A498 renal 124% | CCRF-CEM leukemia 91.7% | MOLT-4 leukemia 81.7%

C=C(C)[C@@H]1CC[C@]2(C(N)=O)CC[C@]3(C)[C@H](CC[C@@H]4[C@@]5(C)C/C(=C/c6ccco6)C(=O)C(C)(C)[C@@H]5CC[C@]43C)[C@@H]12
inactive: SK-MEL-2 melanoma 99.5% | EKVX NSCLC 89.8% | SN12C renal 96.1% | UO-31 renal 84.4% | TK-10 renal 105% | ACHN renal 84.4% | CAKI-1 renal 59% | A498 renal 104% | CCRF-CEM leukemia 93.4% | MOLT-4 leukemia 79.7%

CCN1CCC2(CC1)NC(=O)c1c(c3ccc(Cl)c(Cl)c3n1C)C2C#N (stereo not given)
active: A498 renal 3.01%
inactive: SK-MEL-2 melanoma 21.4% | EKVX NSCLC 68.8% | SN12C renal 49.4% | UO-31 renal 43% | TK-10 renal 54.5% | ACHN renal 45.6% | CAKI-1 renal 37.3% | CCRF-CEM leukemia 39.5% | MOLT-4 leukemia 24.4%

COc1ccc(-c2nn(-c3ccc(Cl)cc3)cc2-c2nc3ccccc3[nH]2)cc1
inactive: SK-MEL-2 melanoma 101% | EKVX NSCLC 85.2% | SN12C renal 85.7% | UO-31 renal 44.4% | TK-10 renal 91.2% | ACHN renal 89.5% | CAKI-1 renal 92% | A498 renal 100% | CCRF-CEM leukemia 99.9% | MOLT-4 leukemia 81.8%

COc1ccc2nc(NC(=O)CSc3nnc4n3S(=O)(=O)c3ccccc3N4c3ccccc3)sc2c1
active: UO-31 renal -39.9% | CAKI-1 renal -0.617% | CCRF-CEM leukemia -19.7% | MOLT-4 leukemia 6.47%
inactive: SK-MEL-2 melanoma 87.9% | EKVX NSCLC 94.4% | SN12C renal 107% | TK-10 renal 103% | ACHN renal 92.8% | A498 renal 121%

O=C(Nc1ccc(Cl)cc1)c1cc2cc(F)ccc2cc1O
inactive: EKVX NSCLC 17% | UO-31 renal 12.6% | TK-10 renal 17.7% | CAKI-1 renal 12% | CCRF-CEM leukemia 15.6%
active: SK-MEL-2 melanoma 6.39% | SN12C renal 7.85% | ACHN renal 3.91% | A498 renal -43.4% | MOLT-4 leukemia 7.89%

COc1ccc(S(=O)(=O)N2CC3(COC3)C2)cc1NC(=O)c1[nH]c(C)c2c1CCCCC2=O
inactive: SK-MEL-2 melanoma 62.7% | EKVX NSCLC 58.2% | SN12C renal 54.9% | UO-31 renal 40.4% | TK-10 renal 17.5% | ACHN renal 60.4% | CAKI-1 renal 20% | A498 renal 69.8% | CCRF-CEM leukemia 72.5% | MOLT-4 leukemia 76.4%

CC(=O)O[C@H]1CC[C@]2(C)[C@H]3CC=C4[C@@H]5CC(C)(C)CC[C@]5(C(=O)NCCNCCNCCN)CC[C@@]4(C)[C@]3(C)CC[C@H]2C1(C)C
inactive: SK-MEL-2 melanoma 96.9% | EKVX NSCLC 81.9% | SN12C renal 89.5% | UO-31 renal 79.1% | TK-10 renal 97.2% | CAKI-1 renal 77.8% | A498 renal 54.6%
active: ACHN renal -25.4% | CCRF-CEM leukemia -9.21% | MOLT-4 leukemia -13%

Cc1oc(-c2ccc(Cl)cc2Cl)cc1C(=O)Nc1nccs1
inactive: SK-MEL-2 melanoma 102% | EKVX NSCLC 70.7% | SN12C renal 78.3% | UO-31 renal 82% | TK-10 renal 103% | ACHN renal 62.5% | CAKI-1 renal 78.1% | A498 renal 102% | CCRF-CEM leukemia 89% | MOLT-4 leukemia 94%

NC(=O)c1cc(Br)ccc1NC(=O)/C=C/c1ccccc1
inactive: SK-MEL-2 melanoma 47.7% | EKVX NSCLC 46.4% | SN12C renal 48.3% | UO-31 renal 37.7% | TK-10 renal 98.7% | ACHN renal 64.4% | CAKI-1 renal 53.2% | A498 renal 59.7% | MOLT-4 leukemia 36.8%
active: CCRF-CEM leukemia 9.57%

COc1cc(C(=O)Oc2ccccc2OC(=O)c2cc(OC)c(OC)c(OC)c2)cc(OC)c1OC
inactive: SK-MEL-2 melanoma 115% | EKVX NSCLC 95.7% | SN12C renal 98.4% | UO-31 renal 84.5% | TK-10 renal 98.4% | ACHN renal 93.9% | CAKI-1 renal 91.6% | A498 renal 108% | CCRF-CEM leukemia 97.2% | MOLT-4 leukemia 114%

COc1ccc(/C=C/C(=O)c2cc(O)ccc2O)cc1
inactive: SK-MEL-2 melanoma 101% | EKVX NSCLC 93% | SN12C renal 93.7% | UO-31 renal 73.1% | TK-10 renal 95.3% | ACHN renal 84.9% | CAKI-1 renal 67.7% | A498 renal 109% | CCRF-CEM leukemia 41.1% | MOLT-4 leukemia 79.2%

COc1cc(C=Nc2oc(-c3ccccc3)c(-c3ccccc3)c2C#N)cc(CN2CCCCC2)c1O
inactive: SK-MEL-2 melanoma 103% | EKVX NSCLC 95% | SN12C renal 99.5% | UO-31 renal 73.6% | TK-10 renal 107% | ACHN renal 99.6% | CAKI-1 renal 86.6% | A498 renal 72.3% | CCRF-CEM leukemia 101% | MOLT-4 leukemia 86.8%

O=C1NC(=O)C(c2ccc(Cl)cc2Cl)N1 (stereo not given)
inactive: SK-MEL-2 melanoma 110% | EKVX NSCLC 113% | SN12C renal 104% | UO-31 renal 73.2% | TK-10 renal 98.1% | ACHN renal 110% | CAKI-1 renal 100% | A498 renal 96.6% | CCRF-CEM leukemia 93.2% | MOLT-4 leukemia 94.3%

O=[N+]([O-])c1ccc(Nc2nc(NCCN3CCOCC3)ncc2[N+](=O)[O-])cc1
inactive: SK-MEL-2 melanoma 93.7% | EKVX NSCLC 88.2% | SN12C renal 90.2% | UO-31 renal 63.9% | TK-10 renal 76.5% | ACHN renal 80.9% | CAKI-1 renal 56.7% | A498 renal 79.1% | CCRF-CEM leukemia 98.1% | MOLT-4 leukemia 103%
